# An excerpt weighted towards active compounds, which were near 12% of everything screened.
# HP1b chromo inh: inhibitors of HP1-beta chromodomain binding to methylated histone tails. AlphaScreen HP1-beta / biotin-H3K9me3 peptide binding. 390,000 compounds, 0.56% hits. Potency, µM (doses to about 114 µM), for the others: top-dose activity change, negative = inhibition, actives largely listed as inhibitors; note: nearly all actives have a fitted effect of over 70% in size
#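 Compound inhibition of the preformed complex between 50 nM HP1-beta and 50 nM biotinylated H3K9me3 peptide was read by AlphaScreen. Buffer was PBS pH 7.4 with 0.01% Tween-20. Incubations ran 30 min at room temperature, with 10 ug/mL donor/acceptor beads.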
# Sfp inh: Sfp phosphopantetheinyl transferase inhibition; AID 1490; Biochemical Sfp PPTase activity, qHTS; 310,000 compounds, 3.5% hits; Q9F4F7; Potency, µM, for the others: largest response in the series, negative = inhibition, hits mostly inhibitors;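 note: the enzyme is Sfp with the accession as filed and its product quenches rhodamine fluorescence; 0% = enzyme reaction without inhibitor and -100% = no enzyme wells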
#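 Buffer: 50 mM Hepes-Na pH 7.6, 10 mM MgCl2, 0.01% Nonidet P-40, 0.01% BSA. Enzyme 15 nM, pre-exposed to compound 15 min; substrates then added and fluorescence change tracked over 30 min.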
# BAZ2B block: blocks human BAZ2B; Q9UIF8; AlphaScreen BAZ2B-H3K14Ac peptide displacement; Potency, µM (highest dose often 114 µM), without a hit: at the top dose activity change, negative = inhibition, usual class: inhibitors; 360,000 compounds, 4.4% hits; AID 504333; note: % is set by controls: 0 for no effect and ±100 for the full control effect; nearly all actives have a fitted effect of over 60% in size
#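 AlphaScreen displacement: compounds (up to 110uM) incubated 30 min at room temperature with a preformed 50 nM BAZ2B/50 nM biotinylated H3K14Ac peptide complex in PBS pH 7.4 with Tween-20. Donor and acceptor beads at 10 ug/mL final added, 20 min light-protected before reading.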
# G9a inh: blocks human histone lysine methyltransferase G9a | G9a H3K9 monomethylation, AlphaScreen, 2 h | AID 504332 | Potency, µM (top dose mostly 102 µM), for inactives: top-dose activity, negative = inhibition, actives largely listed as inhibitors | 350,000 compounds, 8.8% hits | Q96KQ7; note: % is set by controls: 0 for no effect and ±100 for the full control effect; nearly all actives have a fitted effect of over 75% in size
#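 Compounds were preincubated with 20 nM G9a for 15 min, after which biotinylated H3K9 peptide (500 nM) and SAM (20 uM) started a 2 h room-temperature reaction. Monomethylated product was quantified by antibody-based AlphaScreen chemiluminescence.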
# JMJD2A Tudor: blocks the human JMJD2A Tudor domain; AlphaScreen JMJD2A-Tudor / H3K4me3 peptide binding; Potency, µM (doses to about 114 µM), for inactives: at the top dose activity change, negative = inhibition, most hits filed as inhibitors; 390,000 compounds, 4.4% hits; note: % is set by controls: 0 for no effect and ±100 for the full control effect; nearly all actives have a fitted effect of over 50% in size
# The depositor's hits bear a star; u = inconclusive; x = no result shown; ! = repeats disagree; [ ] = remark or other dose. Calls come from the whole dose curve; as a rule, active = well fitted curve in the direction sought with a large enough effect; inconclusive = small, poorly fitted or top-dose-only effect, or another doubt; inactive = no such curve, though single readings can be large; an effect the other way counts as inactive or inconclusive. Potency is the fitted concentration of half-maximal effect.
SMILES,HP1b chromo inh,Sfp inh,BAZ2B block,G9a inh,JMJD2A Tudor
CCN(CC)CCNc1ccc(C)c2sc3ccc(O)cc3c(=O)c12,u,x,x,x,22µM*
CCCCn1c2ccc(F)cc2c2nnc(SCCN3CCOCC3)nc21,26%,56µM*,-6%,40µM*,-18%
Cc1nc2c(=O)[nH]c(=S)n(C)c2nc1C,-71%,4.5µM*,-28%,7.1µM*,50µM*
CCOc1c(Br)cc(Br)cc1/C=C1\SC(N)=NC1=O,10%,-12%,u,x,25µM*
O=c1c2cn[nH]c2[nH]c(=S)n1-c1ccccc1Cl,30%,56µM*,14%,45µM*,-15%
Cc1nnc(N/N=C/c2c(Cl)cccc2Cl)n1N,55%,u,50µM*,0%,-8%
Cc1cccc(NC2=C(C#N)C(=O)NC3(CCCC3)S2)c1,46%,18µM*,-18%,u,-3%
CC(C)OC(=O)CSc1nnc(Cc2ccccc2)n1Cc1ccco1,8%,22µM*,6%,8.9µM*,-12%
Fc1ccccc1-c1ccc(-c2nc3ccc(Cl)cn3c2Nc2ccc(Cl)cc2)o1,u,x,x,x,45µM*
COC(=O)N/N=C/c1c(C)c(C(=O)c2ccc(F)cc2)n2ccccc12,18%,28%,5%,15%[59 µM],-13%
COc1ccc(N2CCN(C(=O)CCCN3C(=O)c4cccc5cccc(c45)C3=O)CC2)cc1,-31%,-16%,40µM*,x,u
CN(C)c1ccc(/C=C(\NC(=O)c2ccccc2)C(=O)NCCCn2ccnc2)cc1,-26%,4%,28µM*,50µM*,50µM*
C=CCOCC1CN2C(CCC(C)C2c2ccc(Br)cc2)C(=O)O1 (stereo not given),x,3%,x,x,x
Cc1ccc(CN2C(=O)N/C(=C\c3cccn3-c3cccc(C(=O)O)c3)C2=O)cc1,u,50µM*,35µM*,16µM*,45µM*
CCC(C)[C@H](NC(=O)N1CCC(Cc2ccccc2)CC1)C(=O)O (stereo not given in full),60%,8%,-6%,-8%[0.501 µM],6%
COc1ccc(C(=O)/C=C/c2cccc(OCc3ccccc3)c2)cc1CSCC(=O)O,-31%,-20%,45µM*,x,50µM*
CC(C)(C)C(=O)NC(=S)Nc1ccc(F)cc1,15%,-6%,0%,3%[59 µM],-5%
COc1cc(C2C3=C(CC(C)(C)CC3=O)N(C)C3=C2C(=O)CC(C)(C)C3)ccc1O,19%,u,-2%,x,-1%
CS(=O)(=O)N1CCC[C@@]2(CCN(C(=O)Nc3cccc(C#N)c3)C2)C1,x,22%,x,-1%[12.7 µM],x
CC(C)N(Cc1cc2ccccc2[nH]c1=O)C(=O)c1ccco1,20%,50µM*,-9%,50µM*,-9%
Cc1ccc(-c2csc3ncnc(Oc4ccc5c(C)cc(=O)oc5c4)c23)cc1,18%,-22%,1%,10%[59 µM],-16%
Cc1cc(C(=O)NCc2ccc(C(=O)O)o2)c(C)o1,u,7%,56µM*,u,22µM*
CCOC(=O)CCCNc1ccc([N+](=O)[O-])cc1[N+](=O)[O-],8%,3%,-32%,17%[59 µM],-6%
CC1(C(=O)c2ccccc2)C2c3c(ccc4ccccc34)OC(=O)C21C(=O)N1CCOCC1 (stereo not given),-11%,5%,u,79µM*,-27%
Cc1ccc(CN(C)CC(=O)Nc2ccc3c(c2)CCC3)cc1,74%,-8%,-1%,u,12%
Brc1ccc(-c2csc(/N=C/N3CCCC3)n2)cc1,10%,-24%,-34%,u,-31%
CC1(C)Cc2c(sc3nc(-c4ccccc4Cl)n(N)c(=O)c23)CO1,10%,5%,5%,25%[59 µM],-18%
COCc1ccc(C(=O)N(C)CC2CCCN(CCc3ccccc3F)C2)o1 (stereo not given),40%,8%,-4%[57.1 µM],-3%,-8%
COc1ccc(CN2CCNC(=O)C2CC(=O)N(C)CC2CCOCC2)cc1OC (stereo not given),32%,3%,-16%,79µM*,-4%

# From PubChem BioAssay
